Results on 13 compounds are retold here after PubChem BioAssay (NCI).

Among the test systems are HCT-15 colon; HT29 colon; SNB-75 CNS; SNB-19 CNS; U251 CNS; PC-3 prostate; SK-MEL-5 melanoma; UACC-62 melanoma; LOX IMVI melanoma; SK-MEL-28 melanoma.
Holding throughout (experiment): NCI-60 one-dose screen, 48 h (100 = growth as untreated, 0 = no growth, -100 = all killed)
What all share (conditions): 10 µM unless noted

Compounds without any hit were thinned out: in the full panel of roughly 83,000, 20% have a hit.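 Method: cells in 96-well plates; compound added at one concentration; 48 h incubation; percent growth measured; values under 10 scored active.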 A number with no mark means an inactive call. Active and inactive are the calls of the source.

Regarding `CCn1cc(Cc2cc(C(=O)Nc3cc4cc(OC)c(OC)cc4c(C)n3)ccc2Cl)cn1`, the growth was 19.3% in the test with HCT-15 colon; 2.56% (active) in the test on HT29 colon; 36% in the test with SNB-75 CNS; 44.7% in the test with SNB-19 CNS; 48.3% in the test on U251 CNS; 29.2% in the test on PC-3 prostate. Further, the growth with SK-MEL-5 melanoma was 13.3%; in the test with UACC-62 melanoma, 43.8%; in the test with LOX IMVI melanoma, 5.28% (active); with SK-MEL-28 melanoma it was 35%.

On to `Cc1nn(-c2ccc([N+](=O)[O-])cc2)c2ncnc(N/N=C/c3ccccc3O)c12`, for which the growth in the test with HCT-15 colon is 26.2%; in the test on HT29 colon, 30.1%; in the test on SNB-75 CNS, 37.9%; with SNB-19 CNS, 18%; in the test with U251 CNS, 11.4%; with PC-3 prostate, 27%. Besides, the growth in the test on SK-MEL-5 melanoma was -42% (active); in the test on UACC-62 melanoma, -11.3% (active); with LOX IMVI melanoma it was 6.25% (active); with SK-MEL-28 melanoma, 22%.

As for `O=C1O[C@@H](c2ccccc2Cl)[C@@H]2c3cc4c(cc3CCN12)OCO4`, the growth with HCT-15 colon was 101%; with HT29 colon it was 86.4%; with SNB-75 CNS, 91.7%; in the test on SNB-19 CNS, 99.4%; in the test on U251 CNS, 86%; in the test with PC-3 prostate it was 87.7%. The growth with SK-MEL-5 melanoma is 96.6%; in the test on UACC-62 melanoma, 78.7%; in the test on LOX IMVI melanoma, 99.5%; with SK-MEL-28 melanoma it was 118%.

For the compound `CN1C(=O)/C(=C/c2ccc(C(=O)Nc3ncc(Cc4cccc(C(F)(F)F)c4)s3)cc2)SC1=S`, the growth is 36.3% in the test with HCT-15 colon; 55.4% in the test on HT29 colon; 64.1% with SNB-75 CNS; 61.5% with SNB-19 CNS; 67.8% with U251 CNS; 53.5% with PC-3 prostate. The growth was 7.19% (active) in the test with SK-MEL-5 melanoma, 11.3% in the test on UACC-62 melanoma, 35% with LOX IMVI melanoma and 46.4% in the test with SK-MEL-28 melanoma.

On to `CN(C)CCCn1c2c(c3ccncc3c1=O)C(=O)c1ccccc1-2`, for which the growth is 2.9% (active) in the test on HCT-15 colon; 2.14% (active) in the test on HT29 colon; 21% with SNB-75 CNS; 1.91% (active) with SNB-19 CNS; 0.267% (active) in the test on U251 CNS; -18.5% (active) with PC-3 prostate. Also, the growth with SK-MEL-5 melanoma was -94.3% (active); in the test with UACC-62 melanoma it was -56.7% (active); with LOX IMVI melanoma, -42.3% (active); in the test on SK-MEL-28 melanoma it was -43.1% (active).

`COc1ccc(-c2cn(Cc3cc4ccccc4s3)nn2)cc1OCCN1CCCCC1`: the growth was 59.4% with HCT-15 colon; 20.1% in the test on HT29 colon; 83.8% with SNB-75 CNS; 86.3% in the test with SNB-19 CNS; 74.5% with U251 CNS; 68.4% with PC-3 prostate. In addition, the growth in the test with SK-MEL-5 melanoma is 42.8%; in the test with UACC-62 melanoma it was 83.8%; in the test with LOX IMVI melanoma, 48.9%; in the test with SK-MEL-28 melanoma, 75.8%.

For `CSc1ccc(N2C(=N)C(=S)N(c3ccc(C)cc3)C2=O)cc1`, the growth in the test on HCT-15 colon is 85.9%; in the test with HT29 colon, 107%; in the test on SNB-75 CNS, 89.9%; in the test with SNB-19 CNS it was 101%; in the test on U251 CNS, 91%; in the test on PC-3 prostate, 74%. Also, the growth in the test on SK-MEL-5 melanoma is 101%; in the test on UACC-62 melanoma, 92.8%; in the test on LOX IMVI melanoma, 87.4%; in the test on SK-MEL-28 melanoma it was 106%.

`COc1ccc(/C=C2\c3cc(OC)c(OC)c(OC)c3CC[C@@H]2O)cc1F`: the growth in the test on HCT-15 colon is 20.7%; in the test on HT29 colon, 11.9%; with SNB-75 CNS, 14.5%; in the test on SNB-19 CNS it was 42.4%; with U251 CNS, 20.1%; in the test on PC-3 prostate it was 23.1%. Also, the growth in the test on SK-MEL-5 melanoma was 23.8%; with UACC-62 melanoma it was 34.2%; in the test with LOX IMVI melanoma it was 37.3%; with SK-MEL-28 melanoma, 70.1%.

For the compound `CCOC(=O)CC1CSC(N/N=C/c2ccc(F)c(Br)c2)=N1` (stereo not given), the growth in the test on HCT-15 colon was 101%; in the test on HT29 colon it was 84.8%; in the test with SNB-75 CNS, 109%; in the test on SNB-19 CNS it was 110%; in the test with U251 CNS, 94.7%; in the test with PC-3 prostate, 103%. Besides, the growth is 101% in the test with SK-MEL-5 melanoma, 103% in the test on UACC-62 melanoma, 101% in the test on LOX IMVI melanoma and 107% in the test with SK-MEL-28 melanoma.

As for `Cn1cc(-c2nc3c(F)cc4[nH]ncc4c3c3c2CCCC3)c(C(F)(F)F)n1`, the growth with HCT-15 colon is 23.7%; with HT29 colon it was 37.1%; in the test on SNB-75 CNS, 22.5%; in the test with SNB-19 CNS it was 75.3%; in the test on U251 CNS, 59.8%; in the test on PC-3 prostate, 0.262% (active). The growth with SK-MEL-5 melanoma is 40.2%; in the test on UACC-62 melanoma, 29.5%; in the test on LOX IMVI melanoma, 28.7%; in the test on SK-MEL-28 melanoma, 51%.

On to `O=C(Nc1ccccc1O)c1ccc(CNc2ccnc(C(F)(F)F)c2)cc1`, for which the growth was 67.5% in the test with HCT-15 colon; 75.8% with HT29 colon; 55.9% with SNB-75 CNS; 68% in the test with SNB-19 CNS; 60.3% with U251 CNS; 57.7% in the test on PC-3 prostate. Further, the growth in the test with SK-MEL-5 melanoma was 38.1%; with UACC-62 melanoma, 32.8%; with LOX IMVI melanoma it was 52.7%; in the test on SK-MEL-28 melanoma, 69.9%.

As to `Clc1ccc(-c2nc(C(Cl)Cl)nc3cc(-c4ccccc4)nn23)cc1`, the growth in the test with HCT-15 colon is 8.19% (active); in the test on HT29 colon it was 5.93% (active); in the test with SNB-75 CNS, -13.1% (active); in the test on SNB-19 CNS it was 25.2%; in the test with U251 CNS it was 7% (active); with PC-3 prostate it was 41.2%. Further, the growth in the test with SK-MEL-5 melanoma is 82.2%; in the test on UACC-62 melanoma, 79.8%; in the test with LOX IMVI melanoma it was 78.5%; in the test on SK-MEL-28 melanoma, 47.9%.

Turning to `C=C(C)[C@@H]1CC[C@]2(C(=O)Nc3ccccn3)CC[C@]3(C)[C@H](CC[C@@H]4[C@@]5(C)CCCNC(C)(C)[C@@H]5CC[C@]43C)[C@@H]12`, the growth is 13.1% in the test on HCT-15 colon; 4.13% (active) with HT29 colon; 33.4% in the test on SNB-75 CNS; 25% in the test on SNB-19 CNS; 10.4% with U251 CNS; 17.3% with PC-3 prostate. Besides, the growth in the test with SK-MEL-5 melanoma was -96.5% (active); with UACC-62 melanoma, 36.1%; with LOX IMVI melanoma it was 10.9%; in the test with SK-MEL-28 melanoma, 31.9%.
